Results: PubChem BioAssay (NCATS)
Records with an inconclusive call do not appear. Entries that show only a call come without a potency. Active and inactive are the calls of the source. The call rests on the fitted dose curve; in most records, active means well fitted cell-killing curve with a large enough effect; inconclusive means small, poorly fitted or top-dose-only effect; inactive means flat fitted curve, though single readings scatter.

Assays:
[1] = Cell Viability - LYMP2-017 (AID 972); further: nearly all actives have a fitted effect of over 55% in size; further: potency means the concentration at half of the fitted maximal effect
In short: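 Luminescent ATP read-out (CellTiter-Glo, 30 min RT) reports viable cell number. Cells: human lymphoblastoid line, 2500 per well, 5 hr preincubation, 24 hr compound exposure at 37 C. AC50 is derived from qHTS concentration-response data using the standard Hill model.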

[2] = Cell Viability - LYMP2-019 (AID 973); further: nearly all actives have a fitted effect of over 55% in size; further: potency means the concentration at half of the fitted maximal effect
In short: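 qHTS, 1536-well; 2500 cells/well; 5 hr pre-incubation, 24 hr compound exposure, 37 C; CellTiter-Glo added, 30 min RT; luminescence read; AC50 via standard Hill equation.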

[3] = Cell Viability - LYMP2-021 (AID 974);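 further: compound exposure lasts 24 hours at 37 °C; nearly all actives have a fitted effect of over 55% in size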; further: potency means the concentration at half of the fitted maximal effect
In short: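 ATP luminescence (CellTiter-Glo, 30 min RT) after 24 h compound exposure at 37 C; 2500 human lymphoblastoid cells/well, 5 h settle beforehand. Cytotoxicity = concentration-dependent ATP drop, AC50 by Hill fit.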

[4] = Cell Viability - LYMP2-023 (AID 975); further: nearly all actives have a fitted effect of over 55% in size; further: potency means the concentration at half of the fitted maximal effect
In short: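 CellTiter-Glo luminescence after 30 min at room temperature; decrease in intracellular ATP reflects toxicity. Cells: human lymphoblastoid line, 2500/well, 24 hr compound exposure at 37 C. AC50 fitted to standard Hill equation from concentration-response.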

[5] = Cell Viability - LYMP2-025 (AID 976); further: series mostly up to about 92 µM
In short: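 CellTiter-Glo luminescence (cellular ATP) after 24 h compound exposure at 37 C; LYMP2-025 human lymphoblastoid cells, 2500/well, complete medium. Tetraoctylammonium bromide positive control. AC50 by Hill equation fit of qHTS concentration-response.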

[6] = Cell Viability - LYMP2-002 (AID 977); further: series mostly up to about 92 µM
In short: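 In this qHTS viability screen, 2500 human lymphoblastoid cells per well receive compound for 24 hr at 37 C, and luciferase-based ATP luminescence gives the viability signal. Tetraoctylammonium bromide serves as positive control.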

[7] = Cell Viability - LYMP2-006 (AID 978); further: nearly all actives have a fitted effect of over 60% in size; further: potency means the concentration at half of the fitted maximal effect
In short: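 Human lymphoblastoid cells, 2500 per well, were preincubated 5 hr at 37 C, then exposed to compounds for 24 hr at 37 C in complete medium. Viability was read as intracellular ATP by CellTiter-Glo luminescence; AC50 from Hill-equation fits of qHTS concentration-response data.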

[8] = Cell Viability - LYMP2-007 (AID 979);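 further: cells exposed to compound for 24 h before reading; nearly all actives have a fitted effect of over 60% in size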; further: potency means the concentration at half of the fitted maximal effect
In short: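 qHTS cytotoxicity: 2500 cells/well, 5 hr 37 C settle, compound 24 hr 37 C, CellTiter-Glo 30 min RT, luminescence. Decrease in ATP = toxicity. AC50 by standard Hill equation; tetraoctylammonium bromide positive control.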

[9] = Cell Viability - LYMP2-008 (AID 980); further: nearly all actives have a fitted effect of over 60% in size
In short: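 Luminescent ATP read-out (CellTiter-Glo, 30 min RT) after 24 hr compound exposure at 37 C of human lymphoblastoid cells in complete medium. Decrease in ATP taken as cytotoxicity; AC50 derived by standard Hill fit of qHTS concentration-response data.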

[10] = Cell Viability - LYMP2-010 (AID 981); further: nearly all actives have a fitted effect of over 55% in size; further: potency means the concentration at half of the fitted maximal effect
In short: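 qHTS cytotoxicity, 1536-well: 2500 cells/well, 5 hr settle, 24 hr compound at 37 C, CellTiter-Glo 30 min RT, luminescence read. Decrease in ATP = toxicity; AC50 via standard Hill equation. Positive control tetraoctylammonium bromide.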

[11] = Cell Viability - LYMP2-012 (AID 982); further: potency means the concentration at half of the fitted maximal effect
[12] = Cell Viability - LYMP2-014 (AID 983); further: series mostly up to about 92 µM; nearly all actives have a fitted effect of over 50% in size
In short: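 2500 cells/well, 5 hr 37 C; cpd 24 hr 37 C, complete medium; CellTiter-Glo 30 min RT, luminescence; ATP loss = toxicity; AC50 via Hill eqn; tetraoctylammonium bromide positive control.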

[13] = Cell Viability - LYMP2-016 (AID 984); further: nearly all actives have a fitted effect of over 55% in size; further: potency means the concentration at half of the fitted maximal effect
In short: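 Human lymphoblastoid cells (LYMP2-016), 2500/well in complete medium, preincubated 5 hr at 37 C, then compound-treated 24 hr at 37 C. Intracellular ATP read by CellTiter-Glo luminescence after 30 min at room temperature; AC50 from Hill-equation concentration-response fits.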

[14] = Cell Viability - LYMP2-018 (AID 985); further: nearly all actives have a fitted effect of over 50% in size; further: potency means the concentration at half of the fitted maximal effect
In short: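 2500 cells/well; 5 hr 37 C; cmpd 24 hr 37 C, complete medium; CellTiter-Glo 30 min RT; luminescence. Tetraoctylammonium bromide positive control. AC50 via Hill fit.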

[15] = Cell Viability - LYMP2-022 (AID 987); further: nearly all actives have a fitted effect of over 55% in size; further: potency means the concentration at half of the fitted maximal effect
In short: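 Luminescent ATP read-out (CellTiter-Glo, 30 min, RT) after 24 hr, 37 C compound exposure of 2500 human lymphoblastoid cells/well in complete medium. Cytotoxicity taken as concentration-dependent ATP loss; AC50 from standard Hill equation.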

[16] = Cell Viability - LYMP2-026 (AID 989); further: nearly all actives have a fitted effect of over 50% in size
In short: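 qHTS cytotoxicity: 2500 cells/well, 5 hr 37 C, compound 24 hr 37 C, CellTiter-Glo 30 min RT, luminescence. Tetraoctylammonium bromide positive control. AC50 via standard Hill fit.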

[17] = Cell Viability - LYMP1-002 - Assay at 24 hr (AID 993); further: potency means the concentration at half of the fitted maximal effect
In short: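 CellTiter-Glo luminescence (intracellular ATP) after 24 h compound exposure, 37 C, in LYMP1-002 human lymphoblastoid cells; decreased ATP taken as cytotoxicity. AC50 from standard Hill fit of concentration-response curves.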

[18] = Cell Viability - LYMP1-002 - Assay at 40 hr (AID 994); further: nearly all actives have a fitted effect of over 60% in size; further: potency means the concentration at half of the fitted maximal effect
In short: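 qHTS cytotoxicity; 2500 cells/well, 5 hr 37 C settle, compound 40 hr 37 C. CellTiter-Glo, 30 min RT, luminescence (ATP). Concentration-response, Hill fit → AC50. Pos. ctrl tetraoctylammonium bromide.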

SMILES | Potency [1] | Potency [2] | Potency [3] | Potency [4] | outcome [5] | outcome [6] | Potency [7] | Potency [8] | Potency [9] | Potency [10] | Potency [11] | Potency [12] | Potency [13] | Potency [14] | Potency [15] | outcome [16] | Potency [17] | Potency [18]
NCCN | inactive | inactive | inactive | inactive | inactive | inactive | inactive | inactive | inactive | inactive | inactive | inactive | inactive | inactive | inactive | inactive | inactive | inactive
CO/N=C(/C(=O)N[C@@H]1C(=O)N2C(C(=O)O)=C(COC(N)=O)CS[C@H]12)c1ccco1 | inactive | inactive | inactive | inactive | inactive | inactive | inactive | inactive | inactive | inactive | inactive | inactive | inactive | inactive | inactive | inactive | inactive | inactive
[O-][N+](=Nc1ccccc1)c1ccccc1 | inactive | inactive | inactive | inactive | inactive | inactive | inactive | inactive | inactive | inactive | inactive | inactive | inactive | inactive | inactive | inactive | inactive | inactive
C[C@H](CCC(=O)O)[C@H]1CC[C@H]2[C@@H]3[C@H](O)C[C@@H]4C[C@H](O)CC[C@]4(C)[C@H]3C[C@H](O)[C@]12C | inactive | inactive | inactive | inactive | inactive | inactive | inactive | inactive | inactive | inactive | inactive | inactive | inactive | inactive | inactive | inactive | inactive | inactive
CCCCC | inactive | inactive | inactive | inactive | inactive | inactive | inactive | inactive | inactive | inactive | inactive | inactive | inactive | inactive | inactive | inactive | inactive | inactive
C[C@H]1O[C@@H](O[C@H]2[C@@H](O)C[C@H](O[C@H]3[C@@H](O)C[C@H](O[C@H]4CC[C@@]5(C)[C@H](CC[C@@H]6[C@@H]5C[C@@H](O)[C@]5(C)[C@@H](C7=CC(=O)OC7)CC[C@]65O)C4)O[C@@H]3C)O[C@@H]2C)C[C@H](O)[C@@H]1O | 0.251 µM (active) |  |  |  |  |  |  |  |  | 0.251 µM (active) |  |  |  | 0.158 µM (active) | 0.251 µM (active) |  | 0.158 µM (active) | 0.158 µM (active)
c1ccc2ccccc2c1 | inactive | inactive | inactive | inactive | inactive | inactive | inactive | inactive | inactive | inactive | inactive | inactive | inactive | inactive | inactive | inactive | inactive | inactive
OC[C@H]1O[C@@H]2O[C@H]3[C@H](O)[C@@H](O)[C@@H](O[C@H]4[C@H](O)[C@@H](O)[C@@H](O[C@H]5[C@H](O)[C@@H](O)[C@@H](O[C@H]6[C@H](O)[C@@H](O)[C@@H](O[C@H]7[C@H](O)[C@@H](O)[C@@H](O[C@H]1[C@H](O)[C@H]2O)O[C@@H]7CO)O[C@@H]6CO)O[C@@H]5CO)O[C@@H]4CO)O[C@@H]3CO | inactive | inactive | inactive | inactive | inactive | inactive | inactive | inactive | inactive | inactive | inactive | inactive | inactive | inactive | inactive | inactive | inactive | inactive
CC/C=C\C/C=C\C/C=C\CCCCCCCC(=O)O | 50.1 µM (active) | 50.1 µM (active) | 50.1 µM (active) |  |  | inactive |  | 39.8 µM (active) |  | 39.8 µM (active) |  |  |  |  | 50.1 µM (active) |  | inactive | inactive
O.O.O.O.O.O.O.O=S(=O)([O-])[O-].[Co+2] | inactive |  |  | inactive | inactive |  | inactive |  | inactive |  |  |  | inactive | inactive |  |  | inactive | inactive
CO | inactive | inactive | inactive | inactive | inactive | inactive | inactive | inactive | inactive | inactive | inactive | inactive | inactive | inactive | inactive | inactive | inactive | inactive
OCc1ccccc1 | inactive | inactive | inactive | inactive | inactive | inactive | inactive | inactive | inactive | inactive | inactive | inactive | inactive | inactive | inactive | inactive | inactive | inactive
COC(=O)c1ccccc1O | inactive | inactive | inactive | inactive | inactive | inactive | inactive | inactive | inactive | inactive | inactive | inactive | inactive | inactive | inactive | inactive | inactive | inactive
ClC(Cl)Cl | inactive | inactive | inactive | inactive | inactive | inactive | inactive | inactive | inactive | inactive | inactive | inactive | inactive | inactive | inactive | inactive | inactive | inactive
OCl | inactive | inactive | inactive | inactive | inactive | inactive | inactive | inactive | inactive | inactive | inactive | inactive | inactive | inactive | inactive | inactive | inactive | inactive
O=c1n(CC2CO2)c(=O)n(CC2CO2)c(=O)n1CC1CO1 (centres undefined) | 39.8 µM (active) | 39.8 µM (active) | 31.6 µM (active) | 39.8 µM (active) |  |  | 39.8 µM (active) | 39.8 µM (active) |  | 25.1 µM (active) | 25.1 µM (active) |  | 31.6 µM (active) | 15.8 µM (active) | 31.6 µM (active) |  | 39.8 µM (active) | 7.94 µM (active)
C[C@H](CCC(=O)O)[C@H]1CC[C@H]2[C@@H]3CC[C@@H]4C[C@H](O)CC[C@]4(C)[C@H]3C[C@H](O)[C@]12C | inactive | inactive | inactive | inactive | inactive | inactive | inactive | inactive | inactive | inactive |  |  | inactive | inactive | inactive | inactive | inactive | inactive
Oc1ccc(/C=C/c2cc(O)cc(O)c2)cc1 | inactive | inactive | inactive | inactive | inactive | inactive | inactive | inactive | inactive | inactive | inactive | inactive | inactive | inactive | inactive | inactive | inactive | 
CCOC(C)OCC | inactive | inactive | inactive | inactive | inactive | inactive | inactive | inactive | inactive | inactive | inactive | inactive | inactive | inactive | inactive | inactive | inactive | inactive
